Measured values taken from the supplement of paper PMC7156485.
Values without a mark were called inactive.

test system: TDF; assay: H1.0 immunofluorescence intensity relative to DMSO (% of DMSO); higher = stronger H1.0 induction, active = 120 or more; settings: concentration: 10 µM; 24 h
Outline: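 HCC1569 and TDF cells (800 per well, 384-well plates, RPMI with 10% FBS) were treated with compounds at 10 µM for 24 h at 37 °C, in triplicate. Cells were fixed in 3.7% formaldehyde and stained with a rabbit anti-H1.0 antibody, an AlexaFluor 647 secondary and DAPI; six fields per well were imaged at ×10. H1.0 nuclear intensity or cell number is expressed as percent of the plate DMSO control, taking the median of replicates. HCC1569 values were smoothed for positional effects.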
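Further: TDF is a line of transformed human dermal fibroblasts of mesenchymal origin.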

**Q.** For `CC[N+](CC)(CC)CCOc1cccc(OCC[N+](CC)(CC)CC)c1OCC[N+](CC)(CC)CC.[I-].[I-].[I-]` [Gallamine triethiodide], which H1.0 immunofluorescence intensity is on record?
**A.** Its H1.0 immunofluorescence intensity is 98.8.

**Q.** How did the H1.0 immunofluorescence intensity turn out when `O=C1CN(N=Cc2ccc(-c3ccc([N+](=O)[O-])cc3)o2)C(=O)[N-]1.[Na+]` [Dantrolene sodium] was run?
**A.** The H1.0 immunofluorescence intensity was 100.

**Q.** With `CC(=O)C1(O)CCC2C3CCC4=CC(=O)CCC4(C)C3CCC21C` (centres undefined) [17- Hydroxyprogesterone] as the compound, how does the H1.0 immunofluorescence intensity read?
**A.** The H1.0 immunofluorescence intensity was 94.

**Q.** Which H1.0 immunofluorescence intensity does the source give for `Cc1cc(O)c2c(c1)C(=O)c1cc(O)cc(O)c1C2=O` [Emodin] here?
**A.** The H1.0 immunofluorescence intensity was 98.6.

**Q.** Which H1.0 immunofluorescence intensity does the source give for `COc1cc2ncnc(Nc3cccc(Cl)c3)c2cc1OC` here?
**A.** The H1.0 immunofluorescence intensity was 99.4.

**Q.** With `Cc1ccc(F)c(NC(=O)Nc2ccc(-c3cccc4[nH]nc(N)c34)cc2)c1` as the compound, how does the H1.0 immunofluorescence intensity read?
**A.** The H1.0 immunofluorescence intensity was 101.

**Q.** Which H1.0 immunofluorescence intensity does the source give for `CC1CNCCN1S(=O)(=O)c1cccc2cnccc12.Cl.Cl` (centres undefined) here?
**A.** Its H1.0 immunofluorescence intensity is 88.4.

**Q.** For `CN(C)CCCn1cc(C2=C(c3c[nH]c4ccccc34)C(=O)NC2=O)c2ccccc21` [Bisindolylmaleimide I], which H1.0 immunofluorescence intensity is on record?
**A.** The H1.0 immunofluorescence intensity was 111.

**Q.** With `COC1C(OC(N)=O)C(O)C(Oc2ccc3c(O)c(NC(=O)c4ccc(O)c(CC=C(C)C)c4)c(=O)oc3c2C)OC1(C)C.[Na+]` (centres undefined) [Novobiocin.Na] as the compound, how does the H1.0 immunofluorescence intensity read?
**A.** Its H1.0 immunofluorescence intensity is 95.7.

**Q.** With `COc1ccc2nc(S(=O)Cc3ncc(C)c(OC)c3C)[nH]c2c1` (centres undefined) [Omeprazole] as the compound, how does the H1.0 immunofluorescence intensity read?
**A.** The H1.0 immunofluorescence intensity was 95.5.

**Q.** For `COc1ccc(S(=O)(=O)Nc2cc(Cl)cc(Cl)c2OC)cc1N1CCNCC1.Cl`, which H1.0 immunofluorescence intensity is on record?
**A.** Its H1.0 immunofluorescence intensity is 93.4.

**Q.** How did the H1.0 immunofluorescence intensity turn out when `CC(C)(C)c1ccc(S(=O)(=O)Nc2ccc(-n3ccnc3)cc2)cc1` [Stem-Cell Factor/c-Kit Inhibitor, ISCK03] was run?
**A.** Its H1.0 immunofluorescence intensity is 103.

**Q.** With `Cl.Fc1ccc(C(OCCCc2cnc[nH]2)c2ccc(F)cc2)cc1` as the compound, how does the H1.0 immunofluorescence intensity read?
**A.** The H1.0 immunofluorescence intensity was 88.3.

**Q.** Which H1.0 immunofluorescence intensity does the source give for `CCCCCC=CCC=CCC=CCCCCCCC(=O)O` [Dihomo-γ-linolenic acid] here?
**A.** Its H1.0 immunofluorescence intensity is 96.3.

**Q.** How did the H1.0 immunofluorescence intensity turn out when `CCCCOC(=O)NC(=O)C1c2ccccc2Oc2ccccc21` [butyl 9H-xanthen-9-ylcarbonylcarbamate] was run?
**A.** The H1.0 immunofluorescence intensity was 90.1.

**Q.** With `O=c1c(-c2ccc(O)cc2)coc2cc(OC3OC(CO)C(O)C(O)C3O)ccc12` (centres undefined) [Daidzin] as the compound, how does the H1.0 immunofluorescence intensity read?
**A.** The H1.0 immunofluorescence intensity was 94.8.

**Q.** Which H1.0 immunofluorescence intensity does the source give for `COc1ccc2c3c1OC1CC(O)C=CC31CCN(C)C2` (centres undefined) [Galanthamine] here?
**A.** Its H1.0 immunofluorescence intensity is 94.

**Q.** With `O=C(O)c1cc(N(Cc2ccccc2O)Cc2cc(O)ccc2O)ccc1O` [Lavendustin A] as the compound, how does the H1.0 immunofluorescence intensity read?
**A.** The H1.0 immunofluorescence intensity was 108.

**Q.** With `COc1cc2c3cc1Oc1cc(ccc1O)CC1c4c(cc(OC)c(O)c4Oc4ccc(cc4)CC3N(C)CC2)CC[N+]1(C)C` (single isomer, unassigned; (+)) [(+)-Tubocurarine chloride] as the compound, how does the H1.0 immunofluorescence intensity read?
**A.** Its H1.0 immunofluorescence intensity is 104.

**Q.** For `COc1ccc(C=C2c3ccccc3C(=O)c3ccccc32)cc1O` [10-(3-hydroxy-4-methoxybenzylidene)-9(10H)-anthracenone], which H1.0 immunofluorescence intensity is on record?
**A.** The H1.0 immunofluorescence intensity was 189 (active).

**Q.** Which H1.0 immunofluorescence intensity does the source give for `O=c1c(-c2ccc(O)cc2)coc2cc(O)ccc12` [Daidzein] here?
**A.** Its H1.0 immunofluorescence intensity is 92.4.

**Q.** `NC(=S)NCCCC(N)C(=O)O` (centres undefined) [Thiocitrulline] was tested. Which H1.0 immunofluorescence intensity did it give?
**A.** Its H1.0 immunofluorescence intensity is 91.5.

**Q.** For `CN(C)CCC(c1ccc(Cl)cc1)c1ccccn1.O=C(O)C=CC(=O)O` (racemic), which H1.0 immunofluorescence intensity is on record?
**A.** Its H1.0 immunofluorescence intensity is 103.

**Q.** How did the H1.0 immunofluorescence intensity turn out when `CCCCCC=CCC(O)C=CC=CC=CC(O)CCCC(=O)O` [5(S),12(S)-DIHETE all trans] was run?
**A.** The H1.0 immunofluorescence intensity was 93.5.

**Q.** `CN(C)c1ccc(O)c2c1CC1CC3C(N(C)C)C(=O)C(C(N)=O)=C(O)C3(O)C(=O)C1=C2O.Cl` (centres undefined) [Minocycline hydrochloride] was tested. Which H1.0 immunofluorescence intensity did it give?
**A.** Its H1.0 immunofluorescence intensity is 99.7.

**Q.** How did the H1.0 immunofluorescence intensity turn out when `Cl.NCCCC(N)(C(=O)O)C(F)F` (racemic) [DL-alpha-Difluoromethylornithine hydrochloride] was run?
**A.** The H1.0 immunofluorescence intensity was 94.3.

**Q.** How did the H1.0 immunofluorescence intensity turn out when `COc1cccc2c1C(=O)c1c(O)c3c(c(O)c1C2=O)CC(O)(C(=O)CO)CC3OC1CC(N)C(O)C(C)O1.Cl` (centres undefined) [Doxorubicin.HCl] was run?
**A.** Its H1.0 immunofluorescence intensity is 132 (active).

**Q.** Which H1.0 immunofluorescence intensity does the source give for `CCn1cc(C(=O)O)c(=O)c2cc(F)c(N3CCNCC3)nc21` [Enoxacin] here?
**A.** The H1.0 immunofluorescence intensity was 98.8.

**Q.** Which H1.0 immunofluorescence intensity does the source give for `NC(=O)c1ncn(C2OC(CO)C(O)C2O)c1O` (centres undefined) [Mizoribine] here?
**A.** Its H1.0 immunofluorescence intensity is 91.2.
